Results from PubChem BioAssay (NCATS).
Unmarked numbers belong to inactive results. Results filed as inconclusive are left out. Entries that show only a call come without a potency. Active and inactive are the calls of the source. Unless noted, calls follow the shape of the dose curve; as a rule, active = well fitted curve in the direction sought with a large enough effect; inconclusive = small, poorly fitted or top-dose-only effect, or another doubt; inactive = no such curve, though single readings can be large; an effect the other way counts as inactive or inconclusive.

biological target: Cytochrome P450 2D6 (Homo sapiens) (UniProt P10635); experiment: qHTS Assay for Inhibitors and Substrates of Cytochrome P450 2D6 (AID 891); conditions: recombinant CYP2D6, luciferin-ME EGE luminescence; series mostly up to 57.1 µM; also: potency is read from the fitted curve at half-maximal effect; nearly all actives have a fitted effect of over 60% in size
In short: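 Human CYP2D6 (5 nM) with 30 uM Luciferin-ME EGE (at Km) in 100 mM KPO4, compound preincubated 10 min, then NADPH regeneration system for 60 min at room temperature. Luciferin read by luminescence; normalized to 1.43 uM quinidine.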

Chain of Cytochrome P450 2D6 (Homo sapiens) (P10635 whole entry, looked up): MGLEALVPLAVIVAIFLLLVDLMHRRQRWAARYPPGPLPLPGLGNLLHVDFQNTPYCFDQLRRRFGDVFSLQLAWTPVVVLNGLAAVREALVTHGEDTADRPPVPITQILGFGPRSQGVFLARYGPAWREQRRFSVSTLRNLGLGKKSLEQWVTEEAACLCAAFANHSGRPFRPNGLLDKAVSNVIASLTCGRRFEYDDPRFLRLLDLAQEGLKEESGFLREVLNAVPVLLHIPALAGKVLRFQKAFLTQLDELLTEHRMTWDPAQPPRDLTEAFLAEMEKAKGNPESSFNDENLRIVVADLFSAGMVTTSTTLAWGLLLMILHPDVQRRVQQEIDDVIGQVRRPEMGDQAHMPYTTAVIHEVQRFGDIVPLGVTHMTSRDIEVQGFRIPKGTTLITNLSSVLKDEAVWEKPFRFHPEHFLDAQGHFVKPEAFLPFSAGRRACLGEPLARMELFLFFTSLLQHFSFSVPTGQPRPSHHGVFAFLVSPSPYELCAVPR

Structure (SMILES)	Potency
CN(C)Cc1ccccc1-c1nccc(NC2CC2)n1	631 nM (active)
COc1cccc(-c2cncnc2NCCc2cnc[nH]2)c1	7940 nM (active)
COc1ccc2[nH]cc(CCNc3ccnc(-c4ccccc4C)n3)c2c1	2510 nM (active)
c1ncc(-c2ccc3c(c2)OCO3)c(NCCc2cnc[nH]2)n1	2510 nM (active)
COc1ccc2[nH]cc(CCNc3ncnc4ccc(-c5c(C)noc5C)cc34)c2c1	6310 nM (active)

biological target: Cytochrome P450 2C19 (Homo sapiens) (UniProt P33261); experiment: qHTS Assay for Inhibitors and Substrates of Cytochrome P450 2C19 (AID 899); conditions: recombinant CYP2C19, luciferin-H EGE luminescence; series mostly up to 57.1 µM; also: potency is read from the fitted curve at half-maximal effect; nearly all actives have a fitted effect of over 60% in size
In short: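 Signal comes from luciferase acting on luciferin released by CYP2C19-mediated hydroxylation of Luciferin-H EGE, 10uM (KM). Assay mix: 5nM enzyme, 50mM KPO4; 60 min at 37C with NADPH regeneration. Data normalized against 57uM ketoconazole.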

Chain of Cytochrome P450 2C19 (Homo sapiens) (P33261 whole entry, looked up): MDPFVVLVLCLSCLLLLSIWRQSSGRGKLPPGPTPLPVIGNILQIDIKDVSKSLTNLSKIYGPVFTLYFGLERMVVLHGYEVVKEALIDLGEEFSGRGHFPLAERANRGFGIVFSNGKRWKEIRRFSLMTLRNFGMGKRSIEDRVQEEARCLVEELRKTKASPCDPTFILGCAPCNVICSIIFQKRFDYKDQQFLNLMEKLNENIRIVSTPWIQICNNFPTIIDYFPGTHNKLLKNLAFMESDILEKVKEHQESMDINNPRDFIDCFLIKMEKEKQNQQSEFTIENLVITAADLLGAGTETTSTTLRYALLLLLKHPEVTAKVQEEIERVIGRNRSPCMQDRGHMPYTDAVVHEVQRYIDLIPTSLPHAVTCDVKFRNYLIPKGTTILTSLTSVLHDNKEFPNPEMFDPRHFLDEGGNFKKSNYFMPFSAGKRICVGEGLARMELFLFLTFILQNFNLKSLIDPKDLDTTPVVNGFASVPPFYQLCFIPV

Structure (SMILES)	Potency
COc1ccc2[nH]cc(CCNc3ccnc(-c4ccccc4C)n3)c2c1	2510 nM (active)
c1csc(CNc2nc(-c3ccc4c(c3)OCO4)nc3ccccc23)c1	3160 nM (active)
c1ccc(Nc2ncncc2-c2ccc3c(c2)OCO3)cc1	251 nM (active)
c1ncc(-c2ccc3c(c2)OCO3)c(NCCc2cnc[nH]2)n1	39.8 nM (active)
COc1ccc(CNc2ccnc(-c3ccccc3Cl)n2)c(OC)c1	1260 nM (active)
COc1ccc2[nH]cc(CCNc3ccnc(-c4ccoc4)n3)c2c1	501 nM (active)
FC(F)(F)c1ccccc1-c1cc(NCc2cccs2)ncn1	794 nM (active)

tested on: not listed separately; experiment: Confirmation and Secondary Assay for Modulators of Hemoglobin Beta Chain Splicing at IVS2 654 locus (AID 910); conditions: HeLa EGFP-654 splicing reporter, GFP fluorescence, 48 h; series mostly up to 38.3 µM;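 also: HeLa cells stably carrying EGFP split by mutant beta-globin IVS2-654 intron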
In short: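 HeLa cells stably expressing EGFP interrupted by β-globin IVS2-654 intron, seeded overnight in Opti-MEM/2% FCS, then treated 2 days at 37 °C. Restored splicing read as total peak GFP intensity per well by laser scanning cytometry (488 nm excitation, 500–520 nm emission); 500 nM antisense PNA as control.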

Structure (SMILES)	Potency
CN(C)Cc1ccccc1-c1nccc(NC2CC2)n1	inactive
N#Cc1cccc(-c2cc(-n3ccnc3)ncn2)c1	inactive
COc1cccc(-c2cncnc2NCCc2cnc[nH]2)c1	inactive
CN(Cc1ccco1)c1ccnc(-c2ccoc2)n1	inactive
COc1cccc(-c2nc(NCc3cnc(C)cn3)c3ccccc3n2)c1	inactive
c1cncc(-c2ccc3ncnc(N4CCNCC4)c3c2)c1	inactive
CN(C)C(=O)c1ccc(-c2cncnc2NCCN2CCOCC2)cc1	inactive
c1ncc(-c2ccc3c(c2)OCO3)c(NCCc2cnc[nH]2)n1	inactive
CN(C)C(=O)c1ccc(-c2nccc(NCc3cccnc3)n2)cc1	inactive
CC(=O)NCCNc1ncnc2ccc(-c3ccc(C(=O)N(C)C)cc3)cc12	inactive
COCCNc1ccnc(-c2c(C)noc2C)n1	inactive
COc1ccc2[nH]cc(CCNc3nc(-c4ccccc4CN(C)C)nc4ccccc34)c2c1	inactive

tested on: not listed separately; experiment: qHTS Assay for Identification of Small Molecule Agonists for Hypoxia Response Element Signaling Pathway (AID 914; active = well fitted activation curve with a large enough effect in the signal ratio, with a control signal flat, not every such curve was filed as active; the % refers to the signal ratio; also: potency is read from the fitted curve at half-maximal effect); conditions: ME-180 HRE-bla reporter, beta-lactamase ratio, CoCl2, 17 h; activation: active compounds read high
In short: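 ME-180 cells carrying an HRE-driven beta-lactamase reporter were treated with compounds in a titration series plus an EC50 level of CoCl2 for 17 h at 37 degrees Celsius; CCF4 readout as the 460nm/530nm ratio gave AC50 values.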

Structure (SMILES)	activation [%]	Potency
Cc1ccccc1-c1nccc(-n2ccnc2)n1	-1.43	–
COc1cccc(-c2nc(NCc3cnc(C)cn3)c3ccccc3n2)c1	6.27	–
COc1ccc2[nH]cc(CCNc3ncncc3-c3ccc(C(=O)N(C)C)cc3)c2c1	11.5	–
CCNc1ncc2nc(-c3ccc(Cl)cc3)c(=O)n(Cc3cccs3)c2n1	–	126 nM (active)
COc1ccc(CNc2ccnc(-c3ccccc3Cl)n2)c(OC)c1	-15.3	–
c1ccc(CNc2ncncc2-c2ccoc2)cc1	1.1	–
Clc1ccccc1-c1nc(NCCN2CCOCC2)c2ccccc2n1	–	3160 nM (active)
CCNc1ncc2nc(-c3ccccc3)c(=O)n(Cc3cccc(OC)c3)c2n1	–	3160 nM (active)

tested on: not listed separately; experiment: Confirmation and Secondary Assay for Modulators of Hemoglobin Beta Chain Splicing at IVS2 705 locus (AID 930); conditions: HeLa EGFP-705 splicing reporter, GFP fluorescence, 48 h; series mostly up to 38.3 µM;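 also: HeLa cells stably expressing the EGFP-705 splicing reporter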
In short: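 HeLa cells stably carrying EGFP interrupted by mutant beta-globin IVS2-705 intron (CMV-driven) were seeded at 500 cells/well, treated next day with compound for 2 days at 37C; corrected splicing restores EGFP, read as total peak GFP intensity per well.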

Structure (SMILES)	outcome
Cc1ccccc1-c1nccc(-n2ccnc2)n1	inactive
CN(C)Cc1ccccc1-c1nccc(NC2CC2)n1	inactive
N#Cc1cccc(-c2cc(-n3ccnc3)ncn2)c1	inactive
COc1cccc(-c2cncnc2NCCc2cnc[nH]2)c1	inactive
FC(F)(F)c1ccccc1-c1cncnc1NCCc1cnc[nH]1	inactive
c1cncc(-c2ccc3ncnc(N4CCNCC4)c3c2)c1	inactive
CN(C)C(=O)c1ccc(-c2cncnc2NCCN2CCOCC2)cc1	inactive
CN(C)C(=O)c1ccc(-c2nccc(NCc3cccnc3)n2)cc1	inactive
CC(=O)NCCNc1ncnc2ccc(-c3ccc(C(=O)N(C)C)cc3)cc12	inactive
COCCNc1ccnc(-c2c(C)noc2C)n1	inactive
COc1ccc2[nH]cc(CCNc3nc(-c4ccccc4CN(C)C)nc4ccccc34)c2c1	inactive

biological target: Dual specificity protein kinase CLK4 (Homo sapiens) (UniProt Q9HAZ1); experiment: qHTS Assay for Inhibitors of CDC-like Kinase 4 (ADP-FP Assay) (AID 1795); conditions: Transcreener ADP fluorescence polarization; series mostly up to 50 µM; also: nearly all actives have a fitted effect of over 60% in size; also: potency is read from the fitted curve at half-maximal effect
In short: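 Kinase activity was followed as ADP output, converted from fluorescence polarization with a calibration curve. Reactions ran one hour at low ATP (1 uM) with RS peptide substrate.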

Chain of Dual specificity protein kinase CLK4 (Homo sapiens) (Q9HAZ1 whole entry, looked up): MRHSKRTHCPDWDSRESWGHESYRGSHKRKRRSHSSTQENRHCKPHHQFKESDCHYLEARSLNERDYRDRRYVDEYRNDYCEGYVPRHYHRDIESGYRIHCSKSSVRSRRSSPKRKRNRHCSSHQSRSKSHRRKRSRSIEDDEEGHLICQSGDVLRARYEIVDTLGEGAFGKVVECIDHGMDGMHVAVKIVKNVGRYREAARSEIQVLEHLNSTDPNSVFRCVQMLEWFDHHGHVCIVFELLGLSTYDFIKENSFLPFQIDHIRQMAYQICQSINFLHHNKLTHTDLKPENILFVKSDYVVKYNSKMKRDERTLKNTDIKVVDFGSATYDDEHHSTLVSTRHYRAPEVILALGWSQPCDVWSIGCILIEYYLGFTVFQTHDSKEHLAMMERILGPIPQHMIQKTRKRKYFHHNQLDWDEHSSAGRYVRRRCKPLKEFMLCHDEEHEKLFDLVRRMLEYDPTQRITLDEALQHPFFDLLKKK

Structure (SMILES)	Potency
CN(C)C(=O)c1ccc(-c2ccc3ncnc(N(C)Cc4ccco4)c3c2)cc1	7080 nM (active)
CN(C)C(=O)c1ccc(-c2ccc3ncnc(Nc4ccccc4)c3c2)cc1	inactive
COc1ccc2[nH]cc(CCNc3cc(-c4ccccc4CN(C)C)ncn3)c2c1	inactive
COc1ccc2[nH]cc(CCNc3ccnc(-c4ccccc4C)n3)c2c1	inactive
c1csc(CNc2nc(-c3ccc4c(c3)OCO4)nc3ccccc23)c1	inactive
COc1ccc2[nH]cc(CCNc3ncncc3-c3ccc(C(=O)N(C)C)cc3)c2c1	inactive
CCNc1ncc2nc(-c3ccc(Cl)cc3)c(=O)n(Cc3cccs3)c2n1	inactive
COc1ccc(CNc2ccnc(-c3cccc(NS(C)(=O)=O)c3)n2)c(OC)c1	inactive
COc1ccc(CNc2ccnc(-c3ccccc3Cl)n2)c(OC)c1	inactive
Clc1ccccc1-c1nc(NCCN2CCOCC2)c2ccccc2n1	inactive
COCCNc1nc(-c2ccccc2C(F)(F)F)nc2ccccc12	inactive
CN(Cc1ccco1)c1cc(-c2cccnc2)ncn1	inactive
FC(F)(F)c1ccccc1-c1cc(NCc2cccs2)ncn1	inactive
COc1ccc2[nH]cc(CCNc3ncnc4ccc(-c5c(C)noc5C)cc34)c2c1	3980 nM (active)
CCNc1ncc2nc(-c3ccccc3)c(=O)n(Cc3cccc(OC)c3)c2n1	inactive
